The full list was thinned out, with hits kept by preference.
Shiga inhibitor – Shiga toxin inhibition; Vero cells, Shiga toxin protein synthesis inhibition reporter; inhibition, % at 38.7 µM; hit rate 9.2% among 290,000; AID 2315; in the data active means inhibition mostly above about 28%, no sharp cut-off; inactive means mostly below about 43%; further: 0% is about no effect
TbPYK inhibitor – blocks Trypanosoma brucei pyruvate kinase; Q57TT1; TbPYK enzyme, Kinase-Glo Plus ATP luminescence, 45 min; Potency, µM (highest dose often 76.8 µM), for the others: at the top dose activity, negative = inhibition, hits mostly inhibitors; hit rate 0.12% among 410,000; further: potency means the concentration at half of the fitted maximal effect; on the % scale 0 is the no-effect control and ±100 the full control effect; nearly all actives have a fitted effect of over 50% in size
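Readout: single end-point luminescence (Kinase-Glo Plus, 10 min). Reaction conditions were TbPYK/substrate plus 130 uM ADP, 45 min at RT, pH 7.2 TEA buffer. No-enzyme wells served as controls, and data were normalized before concentration-response fitting.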
LmPK inhibitor – inhibitors of Leishmania mexicana pyruvate kinase; Q27686; purified LmPK, Kinase-Glo ATP luminescence, 1 h; Potency, µM (titrated, usually from 57.5 µM), for inactives: at the top dose activity change, negative = inhibition, hits mostly inhibitors; hit rate 0.37% among 290,000; further: potency means the concentration at half of the fitted maximal effect; on the % scale 0 is the no-effect control and ±100 the full control effect
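qHTS format; LmPK 0.1 nM; substrates PEP 0.5 mM and ADP 0.1 mM. One-hour room-temperature incubation, then coupled luciferase luminescence; 0.5 nM enzyme wells mark activation.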
FBPA Giardia inh – inhibitors of Giardia lamblia fructose-1,6-bisphosphate aldolase; AID 2451; hit rate 0.71% among 290,000; A8B2U2; purified Giardia FBPA; Potency, µM (titrated, usually from 59.6 µM), inactives show at the top dose activity, negative = inhibition, usual class: inhibitors; further: potency means the concentration at half of the fitted maximal effect; on the % scale 0 is the no-effect control and ±100 the full control effect; nearly all actives have a fitted effect of over 55% in size
Target sequence (A8B2U2 whole entry, looked up): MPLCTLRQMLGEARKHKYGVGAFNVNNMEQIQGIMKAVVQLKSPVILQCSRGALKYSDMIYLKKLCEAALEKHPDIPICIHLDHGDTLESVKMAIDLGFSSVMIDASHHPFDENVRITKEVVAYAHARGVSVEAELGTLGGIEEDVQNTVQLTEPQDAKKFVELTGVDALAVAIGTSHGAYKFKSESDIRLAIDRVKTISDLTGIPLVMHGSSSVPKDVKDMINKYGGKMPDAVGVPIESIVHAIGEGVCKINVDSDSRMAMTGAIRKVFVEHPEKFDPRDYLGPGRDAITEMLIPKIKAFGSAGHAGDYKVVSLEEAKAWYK
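Giardia FBPA (40 nM reagent) was preincubated 10 min at RT with compound (up to 57.5 uM final), then substrate plus GAPDH/TPI/NAD/arsenate coupling system with diaphorase/resazurin was added; resorufin fluorescence (525/598 nm) was read after 20 min.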
Sm TGR inh – S. mansoni TGR enzyme inhibition; purified TGR, DTNB reduction, TNB absorbance 405 nm; Potency, µM (highest dose often 114 µM), without a hit: top-dose activity change, negative = inhibition, usual class: inhibitors; AID 485364; hit rate 3% among 360,000; Q962Y6; further: potency means the concentration at half of the fitted maximal effect; on the % scale 0 is the no-effect control and ±100 the full control effect; nearly all actives have a fitted effect of over 60% in size
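First, TGR (20 nM dispensed) and NADPH were mixed with compound. Second, a 15 min room-temperature incubation followed. Third, further NADPH and then DTNB were added to start the reaction. Finally, TNB absorbance was monitored kinetically.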
CHX counter – affects cycloheximide protein synthesis inhibition readout, counter-screen. cell reporter, cycloheximide protein synthesis inhibition counterscreen. max response, %. hit rate 12% among 300,000. AID 2314; in the data active means max response mostly above about 13%, no sharp cut-off; inactive means mostly below about 14%; further: read at 38.3 µM for the half of the compounds with a filed dose; 0% is about no effect
* hit, by the source's call; ? = inconclusive; nt = not tested or not shown; [ ] = another dose, or the depositor's remark. Unless noted, the call rests on the fitted dose curve; in most records, active means well fitted curve in the direction sought with a large enough effect; inconclusive means small, poorly fitted or top-dose-only effect, or another doubt; inactive means no such curve, though single readings can be large; an effect the other way counts as inactive or inconclusive.

SMILES	Shiga inhibitor	TbPYK inhibitor	LmPK inhibitor	FBPA Giardia inh	Sm TGR inh	CHX counter
Cc1cccc(C)c1NC(=O)[C@H](C)N	nt	0%[33.2 µM]	nt	0%[21.7 µM]	nt	nt
O=C(CN1C(=O)NC2(CCCCCC2)C1=O)c1ccc(F)cc1	nt	-2%	nt	nt	-1%	nt
C=CCN1c2ccccc2[C@]23C[C@@H](C(=O)OC)N(S(=O)(=O)CCCC)C2=NC(C(=O)OC)=C(C(=O)OC)[C@H]13	nt	nt	2%[11.5 µM]	4%[12.9 µM]	nt	nt
COc1ccc(N2CCN(c3cc(C)c4ccccc4n3)CC2)cc1	2	-1%	11%	-1%	2%	7
Nc1nc2ccc([N+](=O)[O-])cc2s1	nt	3%[157 µM]	nt	nt	nt	nt
CCn1cc(CNC(=O)c2ccc3nc(Cc4ccccc4F)oc3c2)cn1	38	5%	3%	10%	-14%	32*
CN1CCc2c(C#N)c(Cl)nc(Cl)c2C1	-4	0%	-2%	-26%	32µM*	0
CN(C)[C@@H]1C(=O)C(C(=O)NCN2CCCC2)=C(O)[C@@]2(O)C(=O)C3=C(O)c4c(O)cccc4[C@@](C)(O)C3CC12 (some centres not stated)	-6	nt	3%	?	7.9µM*	-2
Fc1cnc(N/N=C/c2ccc(-c3ccc(Br)cc3)o2)nc1N1CCOCC1	58*	-2%	1%	-17%	-19%	34*
CCOc1ccc(Cl)cc1/C=N/NC(=O)CNC(=O)c1ccccc1	-5	0%	-1%	?	-1%	-6
CCCN(CCC)C(=O)CSc1nc2ccsc2c(=O)n1NC(=O)c1ccccc1	32	-9%	3%	11%	-10%	19*
Cc1ccccc1CCNC(=O)C1CCN(S(=O)(=O)c2ccc3c(ccn3C)c2)CC1	nt	0%	nt	nt	-4%	nt
C=CCc1ccc(OC(=O)NC2CCCCC2)c(OC)c1	71*	-2%	6%	4%	22µM*	28*
O=C(Cn1nc(Cl)nc1Cl)c1ccc2c(c1)OCCO2	-7	-2%	-2%	10%	20µM*	-2
CC(=Nc1cccc(C)c1)c1sc2ccccc2c1O	109*	-2%	-6%	4%	7%	45*
COc1ccccc1-c1cc(C(=O)N2CCN(S(=O)(=O)c3ccc(C)cc3)CC2)[nH]n1	-10	0%	-3%	-16%	-14%	-3
O=C1C(=O)N(C2CCN(C(=O)c3ccccc3F)CC2)CCN1Cc1ccc(F)cc1	nt	2%	nt	nt	-2%	nt
O=C(c1cc(-c2ccc(Cl)cc2Cl)on1)N1CCCCCC1	99*	0%	-2%	11%	4%	38*
Cc1[nH]c2ccccc2c1C(c1ccncc1)N1CCN(c2ccccc2F)CC1 (configuration not stated)	-4	-2%	-1%	-2%	3.5µM*	1
CCc1nc2cccnc2n1-c1ccc(CC(=O)NC(C)CC)cc1 (configuration not stated)	17	-8%	-4%	2%	0%	-2
O=C(CC(=O)Nc1ccc(Br)cc1)Nc1ccc(Br)cc1	7	-1%	0%	13%	-14%	-2
C/C(CC(=O)Nc1ccccc1C)=N\NC(=O)Cc1csc(N)n1	62*	-8%	-4%	25%	-28%	41*
O=C(c1ccccc1F)N1c2nc(-c3ccco3)nn2C2(CCCCC2)[C@@H]2CCCC[C@@H]21	nt	-19%	nt	nt	10µM*	nt
CCCCNc1ccc(-c2nc(-c3ccccn3)no2)cc1[N+](=O)[O-]	nt	-1%	nt	nt	-15%	nt
CCCCOc1cccc(C(=O)O)c1	4	-14%	-2%	6%	6%	2
SMILES	Shiga inhibitor	TbPYK inhibitor	LmPK inhibitor	FBPA Giardia inh	Sm TGR inh	CHX counter
Cc1ccc(-c2cc(-c3ccc(Cl)cc3)c(C#N)c(N)n2)o1	-13	?	-16%	?	3.5µM*	1
C=CCNC(=S)Nc1ccc(C)c(S(=O)(=O)N2CCCCC2)c1	-4	-3%	1%	-8%	35µM*	9
O=c1[nH]c(=O)n(CCOc2ccc(Cl)cc2)cc1Br	-12	3%	1%	5%	-2%	-2
C/C(=N\Nc1ncnc2sc(C)c(C)c12)c1ccccn1	67*	-12%	3%	?	2%	49*
COc1cccc(NC(=S)N2CCn3cccc3C2c2cccnc2)c1 (configuration not stated)	33*	-3%	-3%	3%	-16%	6
COc1cnc(-c2ccccn2)nc1Oc1ccccc1Cl	34	6%	-1%	-5%	5%	30*
CC(=O)c1ccc(NC(=S)Nc2cccc3ccccc23)cc1	106*	-13%	0%	-22%	?	73*
COc1cccc([C@H]2Oc3ccc(OC)cc3/C(=N\OC[C@@H](O)[C@@H]3O[C@@H]4OC(C)(C)O[C@@H]4[C@H]3O)[C@@H]2O)c1	nt	nt	nt	-1%[12.9 µM]	nt	nt
COc1ccc(-c2csc(C(NC(C)=O)c3ccccc3)n2)cc1 (configuration not stated)	nt	-7%	nt	nt	nt	nt
CCOC(=O)c1sc(Nc2nc3ccc(OC)cc3s2)cc1C	74*	-5%	2%	-14%	-2%	41*
CCNC(=S)NNC(=O)c1ccccn1	9	0%	-4%	?	-12%	-2
Cc1cc(NC(=O)CSc2nc3cc4c(cc3c(=O)n2CCc2ccccc2)OCO4)no1	1	-7%	2%	2%	5%	9.4*
CCCCCC(=O)NNC(=O)c1c(O)c2ccccc2n(CC)c1=O	59*	-5%	6%	-8%	2%	19*
CC(C)c1ccc(NC(=O)c2cc(S(=O)(=O)NC3CCCCC3)ccc2F)cc1	nt	-8%	nt	nt	14%	nt
O=C(CSc1ccccc1)Nc1ccc(C(=O)Nc2ccc(O)cc2)cc1	2	8%	12%	6%	1%	19
Fc1ccc(-c2noc(C3CCN(Cc4cccnc4)CC3)n2)cc1	28*	1%	-2%	3%	-10%	19*
CCOc1ccc(NC(=O)CSc2ccc(-c3ccco3)nn2)cc1	-4	-15%	-3%	nt	?	2
O=C(Cn1ccc([N+](=O)[O-])n1)N1CCCc2ccccc21	127*	-1%	3%	3%	-6%	54*
Cc1ccc(/C=C2/C(=O)NC(=O)N(C)C2=O)cc1	13	-26%	7%	-3%	1%	-2
Cc1ccc(NC(=O)Cn2c(=O)n(Cc3nc(-c4ccccc4)no3)c(=O)c3ccccc32)c(C)c1	nt	1%	nt	nt	-1%	nt
CC(=O)c1cccc(NC(=O)NCc2cccs2)c1	11	-10%	-1%	0%	2%	1
O=[N+]([O-])c1ccccc1NCCNS(=O)(=O)c1ccc(Cl)cc1	-8	-5%	-1%	-10%	-8%	3
N#Cc1ccc(OC(=O)c2cc(-c3ccc(Cl)cc3)on2)cc1	nt	-3%	nt	nt	-3%	nt
CCOP(=O)(Cc1cc(C(C)=O)c(C)o1)OCC	-1	?	-1%	-14%	40µM*	-3
CCc1nnc(N/N=C/c2ccc(-c3ccc([N+](=O)[O-])cc3)o2)n1N	-3	-6%	0%	4.5µM*	-21%	12
CCOc1ccc(S(=O)(=O)N2CCC(C(=O)NC3CCCCC3)CC2)cc1	-13	0%	-2%	nt	?	-1
Nc1c(C(=O)Nc2ccc3c(c2)OCCO3)nnn1Cc1cccc(F)c1	nt	-13%	nt	nt	-18%	nt
